Assay outcomes from PubChem.
AmpC nodet inh: inhibitors of E. coli AmpC beta-lactamase without detergent; P00811; AmpC nitrocefin hydrolysis, absorbance 480 nm, no detergent; Potency, µM (titrated, usually from 28.7 µM), inactives show at the top dose activity change, negative = inhibition; hit rate 1.8% among 71,000; further: % of control where 0% means no effect
Target sequence (P00811 whole entry, looked up): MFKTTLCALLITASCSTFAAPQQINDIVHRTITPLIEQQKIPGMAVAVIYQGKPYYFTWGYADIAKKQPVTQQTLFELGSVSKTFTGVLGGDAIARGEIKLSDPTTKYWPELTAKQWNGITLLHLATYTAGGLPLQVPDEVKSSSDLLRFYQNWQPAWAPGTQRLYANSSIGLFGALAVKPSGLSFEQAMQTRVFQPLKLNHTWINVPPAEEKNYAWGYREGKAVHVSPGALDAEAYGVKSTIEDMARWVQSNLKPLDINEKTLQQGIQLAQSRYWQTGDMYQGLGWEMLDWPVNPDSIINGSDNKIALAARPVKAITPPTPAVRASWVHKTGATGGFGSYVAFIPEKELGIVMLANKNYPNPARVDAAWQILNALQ
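AmpC in 20 mM phosphate buffer pH 7.0 was preincubated 15 min at room temperature with compounds. Nitrocefin (800 uM stock) was then added and hydrolysis followed at 480 nm every 20 s for 4 min.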
Prx2 Sm inh: inhibitors of Schistosoma mansoni peroxiredoxin 2. S. mansoni Prx2 activity coupled to TGR/GSH (TGR is thioredoxin glutathione reductase), NADPH fluorescence loss, qHTS. Potency, µM. hit rate 0.07% among 65,000. AID 448
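Prx2 activity was followed as the loss of NADPH fluorescence (ex 365/em 450 nm), read every 30 sec for 8 min after H2O2 start. The enzyme mix (50 nM Prx2, 25 nM TGR, GSH, NADPH; pH 7.4 phosphate buffer) was incubated with compound for 15 min at room temperature first.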
AmpC inh det: inhibitors of E. coli AmpC beta-lactamase with detergent; P00811; purified AmpC, nitrocefin hydrolysis with detergent; Potency, µM (top dose mostly 28.7 µM), for inactives: at the highest dose activity change, negative = inhibition; hit rate 0.09% among 71,000; AID 584; active means well fitted curve in the direction sought with a large enough effect; inconclusive means small, poorly fitted or top-dose-only effect; further: on the % scale 0 is the no-effect control and ±100 the full control effect
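E. coli AmpC (5.3 nM) in 20 mM phosphate pH 7.0 with 0.01% Triton X-100, preincubated 15 min RT with compound; nitrocefin (2 uL of 800 uM stock) hydrolysis followed by 480 nm absorbance every 20 s over 4 min.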
LT uptake inh: blocks cellular internalization of anthrax lethal toxin. Cells, anthrax lethal toxin internalization, FRET ratio (460/530). Potency, µM (series often up to 40 µM), for the others: at the highest dose activity change, negative = inhibition, most hits filed as inhibitors. hit rate 0.67% among 70,000; further: on the % scale 0 is the no-effect control and ±100 the full control effect; nearly all actives have a fitted effect of over 50% in size
* = called active by the depositor; ? = inconclusive; · = no result shown; ! = a repeat was not active; [ ] = remark or other dose. In the library only some 2.4% were active in any assay of this set; here they are far more common. Unless noted, the call rests on the fitted dose curve. Potency means the concentration at half of the fitted maximal effect.

SMILES	AmpC nodet inh	Prx2 Sm inh	AmpC inh det	LT uptake inh
NC(=O)C1(N2CCCCC2)CCN(C(=O)c2cccs2)CC1	4µM*[single pt active]	>57	12%	11%
C[C@@H](C(=O)Nc1ccc2ccccc2c1)[C@@H]1C[C@@]1(C)[C@@H](NS(=O)(=O)c1ccccc1)c1ccccc1	-14%	>57	1%	?
O=C(O)c1ccc(C2SCC(=O)N2Cc2ccccc2)cc1 (configuration not stated)	-8%	>57	5%	-16%
COc1ccc(C)cc1NC(=O)c1cc2c(CO)cnc(C)c2oc1=N	3.2µM*[single pt active]	>57	13%	?
COc1ccc2[nH]cc(CCNc3ncncc3-c3ccccc3C)c2c1	11%	>57	-4%	10µM*
CCOC(=O)N1CCN(c2c(NCc3cccs3)c(=O)c2=O)CC1	4µM*[single pt active]	>57	11%	-25%
COCCN(CCOC)c1nc(C)nc2c1nc(-c1ccccc1)n2CCCN1CCCCC1C (configuration not stated)	57%	·	15%	-8%
COc1ccc(Nc2nc(N3CCCC3)nc3ccccc23)c(OC)c1	54%	>57	-1%	13µM*
Cc1nc2cc(-c3cccc(F)c3)nn2c(C)c1CCC(=O)N1CCN(c2ccccn2)CC1	4µM*[single pt active]	>57	10%	-16%
COc1ccc2cc3cc(C(=O)Nc4ccc5c(c4)OCCO5)oc3nc2c1	48%	>57	0%	1µM*
C[C@H]1[C@H](C)CC[C@@]2(C(=O)O)CC[C@]3(C)C(=CC[C@@H]4[C@@]5(C)CC[C@H](O)C(C)(C)[C@@H]5CC[C@@]43C)[C@@H]12	1%	>57	-1%	7.9µM*
CC(CN(C)Cc1ccccc1)OC(=O)C1COc2ccccc2O1 (configuration not stated)	4µM*[single pt active]	>57	10%	5%
O=C=Nc1ccc(Cc2ccc(N=C=O)cc2)cc1 (tested in a mixture with another compound)	-10%[5.75 µM]	>57	-4%[5.75 µM]	-7%[8 µM]
COc1ccc(CNC(=O)Cc2nn(C)c(=O)c3ccccc23)cc1	3%	>57	-2%	-9%
COc1cc2c(cc1OC)-c1c(O)c(OC)cc3c1[C@@H](C2)N(C)CC3	19%	>57	11%	-36%
O=C(Cn1ncc2c(=O)oc3ccccc3c21)NCC1COc2ccccc2O1 (configuration not stated)	0.79µM*	>57	13%	-3%
Fc1ccc(C2CC(c3ccco3)n3ncnc3N2)cc1 (configuration not stated)	4µM*[single pt active]	>57	11%	-11%
Cc1nc(NCc2ccccc2)c2nc(-c3ccccc3)n(CCN3CCCCC3)c2n1	88%	·	8%	?
Cc1occc1C(=O)n1nnc2ccccc21	10µM*	>57	10µM*	-21%
O=C(/C=C/N1CCOCC1)c1ccc(-c2ccccc2)cc1	13µM*	·	-2%	?
CN(C)c1ccc(-c2cncnc2Nc2ccc(F)cc2)cc1	53%	>57	10%	-3%
CCOc1ccc(NC(=O)CSc2nnc(Cn3c(=O)sc4ccccc43)n2C)cc1	4µM*[single pt active]	>57	25%	-4%
Cc1cc(=O)oc2cc(NC(=O)C3COc4ccccc4O3)ccc12 (configuration not stated)	10µM*	>57	-4%	?
CN(C)c1ccc(-c2nc(Nc3ccncc3)c3ccccc3n2)cc1	35%	>57	9%	13µM*
O=C(NCc1ccc2c(c1)OCO2)c1ccc2c(=O)n(C3CCCC3)c(=O)[nH]c2c1	7.9µM*	>57	-2%	?
SMILES	AmpC nodet inh	Prx2 Sm inh	AmpC inh det	LT uptake inh
CCCCC#Cc1nc(N)c2ncn([C@@H]3O[C@@H](C(=O)NCC)[C@H](O)[C@@H]3O)c2n1	15%	>57	-3%	-16%
COc1ccccc1S(=O)(=O)Cc1ccc(C(=O)N2CCN(c3ccccn3)CC2)o1	4µM*[single pt active]	>57	11%	-13%
CN(C)c1nc(-c2ccoc2)nc2ccccc12	13%	>57	8%	7%
O=C(CCc1ccc(O)cc1)c1c(O)cc(O)cc1O[C@@H]1O[C@@H](CO)[C@@H](O)[C@@H](O)[C@H]1O	-2%	>57	11%	-1%
Cc1cc(N2CCC(N(C)C3CCCC3)CC2)nc2cc(O)ccc12	27%	>57	14%	3.2µM*
Cc1ccc(C)c(-n2c(Cc3cc(=O)[nH]c(=O)[nH]3)nnc2SC(C)C)c1	4µM*[single pt active]	>57	13%	-5%
C[C@@]12C(=O)OC(=O)[C@@]1(C)[C@H]1CC[C@@H]2O1	2%	>57	14%	?
CCOC(=O)OCC1OC(C#Cc2ccccc2)C=CC1Oc1cccc(N(C)C)c1 (configuration not stated)	·	·	·	-18%[8 µM]
COc1cccc(Cn2nnc(C(=O)Nc3cc(Cl)ccc3OC)c2N)c1	-22%	>57	12%	?
CCOC(=O)[C@@H]1[C@@H]2c3ccccc3-c3ccccc3[C@H]2C[C@H]1O	34%[5.75 µM]	>57	-2%[5.75 µM]	?
COc1cccc(-n2c(Cc3cc(=O)[nH]c(=O)[nH]3)nnc2SCc2cccnc2)c1	4µM*[single pt active]	>57	14%	-1%
CC1CCN(CC(C)OC(=O)c2ccc3c(c2)OCCO3)CC1 (configuration not stated)	4µM*[single pt active]	>57	27%	-7%
O=C1CCc2cc(S(=O)(=O)NC(C(=O)NCc3cccnc3)c3ccccc3)ccc2N1 (configuration not stated)	4µM*[single pt active]	>57	12%	1%
C=CCCN1C[C@@H]2C[C@H](C1)c1cccc(=O)n1C2	-1%	>57	2%	?
CCN=C=NCCCN(C)C	-18%[5.75 µM]	>57	-1%[5.75 µM]	1%[8 µM]
O=C(NCCN1CCN(C(=O)NC2CCCCC2)CC1)NC1CCCCC1	12%	>57	-6%	-4%
O=C(CSc1nc(-c2ccc(F)cc2)cs1)NC(=O)NCc1ccco1	3.2µM*	>57	0%	-19%
O=C(Cn1ncc2c1-c1ccccc1OC2)N(Cc1ccco1)C1CCCCC1	81%	>57	11%	-11%
Cc1ccsc1-c1nc(CSCC(=O)N2CCN(c3ccccc3)CC2)c(C)o1	127%	>57	10%	16µM*
C[C@@H](C(=O)Nc1ccc2ccccc2c1)[C@H]1C[C@]1(C)[C@H](NC(=O)c1ccccc1)c1ccccc1	11%	>57	-4%	?
O=S(=O)(c1ccc(S(=O)(=O)N2CCN3CCCC3C2)cc1)N1CCCC1 (configuration not stated)	16%	>57	3%	5%
COc1cccc([C@@H]2Oc3ccc(OC)cc3/C(=N/O[C@@H](C)c3cc(-c4c(C)cc(C)cc4C)no3)[C@@H]2O)c1	·	·	·	-5%[8 µM]
CCC(=O)Nc1c2c(nn1-c1cccc(Cl)c1)CSC2	4µM*[single pt active]	>57	13%	6%
Fc1ccc(C2CC(c3ccccc3)Nc3ncnn32)cc1 (configuration not stated)	4µM*[single pt active]	>57	14%	-11%
CCCN1C(=O)c2ccc(C(=O)NCc3ccco3)cc2C1=O	6%	>57	-1%	-6%
O=C(N/N=C1/C[C@@H](O)[C@@H](O)[C@@H]2[C@@H]3C(=O)N(C4CCCCC4)C(=O)[C@H]3CC[C@@H]12)OCc1ccccc1	·	·	·	7%[8 µM]
ClCCl	-7%	·	4%	0%
CN1CCN(c2cc3c(c4c2[nH]c2ccccc24)C(=O)CC(C)(C)C3)CC1	3.2µM*[single pt active]	>57	12%	?
CCn1c(=O)c2cc(C(=O)N3CCOCC3)sc2c2ccccc21	4µM*[single pt active]	>57	14%	-16%
